Shown are actives, neighbours in structure and some others; about 7.8% of the full set was active somewhere.
Vaccinia mCherry – inhibitors of vaccinia virus infection (mCherry reporter signal); Vaccinia virus mCherry reporter infection, fluorescence; Potency, µM (top dose mostly 36.5 µM), for the others: at the highest dose activity change, negative = inhibition, most hits filed as inhibitors; 0.63% of 310,000 active; AID 720579; calls by dose curve; tested in A549 cells; note: potency is the fitted concentration of half-maximal effect; nearly all actives have a fitted effect of over 35% in size
Marburg entry inh – inhibitors of Marburg virus binding or cell entry; Marburg virus pseudotyped entry inhibition, cell reporter; Potency, µM (highest dose often 37.8 µM), inactives show at the top dose activity change, negative = inhibition, hits mostly inhibitors; 1.8% of 300,000 active; calls by dose curve; tested in HEK293 cells; note: potency is the fitted concentration of half-maximal effect
Lassa entry inh – blocks Lassa virus binding to or entry into cells; Lassa virus pseudotype entry inhibition, cell reporter; Potency, µM (series often up to 37.9 µM), for the others: top-dose activity change, negative = inhibition, usual class: inhibitors; 1.2% of 300,000 active; AID 540256; calls by dose curve; tested in HEK293 cells; note: potency is the fitted concentration of half-maximal effect; nearly all actives have a fitted effect of over 50% in size
VACV Venus inh – vaccinia inhibition (Venus reporter). Vaccinia virus Venus reporter expression, fluorescence. Potency, µM (top dose mostly 36.5 µM), inactives show top-dose activity change, negative = inhibition, most hits filed as inhibitors. 0.46% of 330,000 active; calls by dose curve; tested in A549 cells; note: potency is the fitted concentration of half-maximal effect; nearly all actives have a fitted effect of over 30% in size
HCV inhibitor – inhibitors of hepatitis C virus infection; Huh7.5.1 HCVcc-Cre infection, luciferase reporter, 44 h; Potency, µM (series often up to 41.8 µM), for inactives: at the top dose activity change, negative = inhibition, actives largely listed as inhibitors; 3.4% of 340,000 active; active = well fitted inhibition curve with a large enough effect; inconclusive = small, poorly fitted or top-dose-only effect, or another doubt; inactive = no such curve, though single readings can be large or run the other way; note: potency is the fitted concentration of half-maximal effect
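After 44 h co-culture of compound, cells and HCVcc-Cre (~0.5 moi), substrate is added for 15 min at room temperature and luciferase measured over 15 sec. Cells were seeded at 1,000/well and pre-cultured 4 h.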
HCMV antiviral – inhibitors of human cytomegalovirus; HFF cells, HCMV-luciferase reporter, 72 h; active compounds read low; activity change, negative = inhibition, % at 57.5 µM; 4.5% of 410,000 active; AID 1259415; in the data active = activity change below about -60%; inconclusive = no clear call, values can overlap the other calls; inactive = above about -39%
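After 16 h attachment at 37C, HFF cells received test compound and HCMV-luciferase (1 PFU/cell); reporter luminescence read 72 h later, data normalized against buffer-only and known inhibitor Salinomycin.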
* marks the source's active call; other numbers are inactive results; i = inactive; ? = inconclusive; nt = no result shown; ! = not confirmed by another sample; [ ] = dose if it differs, or a comment. % is set by controls: 0 for no effect and ±100 for the full control effect.

SMILES	Vaccinia mCherry	Marburg entry inh	Lassa entry inh	VACV Venus inh	HCV inhibitor	HCMV antiviral
COc1ccc2cc(CNc3ccc(C)cc3)c(=O)n(CC(=O)Nc3cccc(Cl)c3C)c2c1	-4.7%	nt	-15.5%[46.1 µM]	4.0%	nt	8.4
Clc1ccc2c(NCCNC3CCCCC3)ccnc2c1	-12.8%	1.58µM*	?	?	7.94µM*	-83.6*
O=C(NC1CCCc2ccccc21)c1cnn2c1NC(=C1CC1)C=C2C(F)F (stereo not drawn)	-17.7%	nt	nt	-29.2%	nt	nt
Nc1nc(Nc2ccccc2)nc2c1ncn2[C@@H]1O[C@H](CO)[C@@H](O)[C@H]1O	-11.9%	11.0%	2.2%	-2.7%	2µM*	-37.1
CCCC(=O)Nc1nnc(SCc2cc(=O)c3ccc(C)cc3[nH]2)s1	-2.9%	nt	-8.2%[46.1 µM]	-26.4%	nt	?
CCc1ccc(-n2c(=O)c3c4c(sc3n(Cc3cc(=O)n5c(C)cccc5n3)c2=O)CCC4)cc1	i	3.7%[46.1 µM]	12.8%[46.1 µM]	-11.1%	nt	6.1
CC(NC(=O)CN1C(=O)NC2(CCCCCC2)C1=O)c1ccccc1 (stereo not drawn)	-9.8%	?	7.5%	-7.0%	?	-61.0*
CCCc1nnc(NC(=O)C2CC(=O)N(CCc3ccc(F)cc3)C2)s1 (stereo not drawn)	-21.8%	8.2%[46.1 µM]	7.3%[46.1 µM]	-16.2%	5.4%	1.8
CC1CCN(C(=O)c2ccc3c(c2)N(Cc2ccccc2)C(=O)c2ccccc2S3(=O)=O)CC1	-13.3%	?	-24.4%[46.1 µM]	-5.7%	nt	-61.1*
O=C(CN1C(=O)NC2(CCCC2)C1=O)Nc1nc(-c2ccc(F)cc2)cs1	nt	?	?	nt	12.6µM*	3.7
CCOc1cc(/C=N/O)ccc1OCc1ccc([N+](=O)[O-])cc1	-1.8%	?	1.4%	-28.4%	?	-10.6
O=[N+]([O-])c1ccc(Sc2ccccn2)nc1	?	-1.4%[46.1 µM]	11.4%[46.1 µM]	?	6.7%	20.1
C1CCC(N=C(NC23CC4CC(CC(C4)C2)C3)N2CCOCC2)CC1	nt	10µM*	-33.2%	nt	nt	nt
COc1cc2c(cc1NC(=O)CSCC(=O)O)oc1ccccc12	-23.1%	-11.9%	-23.1%	-5.8%	-14.5%	-0.6
NC(=O)c1ccsc1NC(=O)CN1C(=O)NC2(CCCCC2)C1=O	nt	nt	nt	nt	17.0%	-104.6*
CSc1nnc(NC(=O)c2nc(S(=O)(=O)Cc3cccc(C)c3)ncc2Cl)s1	-6.8%	?	?	2.3%	12.6µM*	-102.6*
COc1ccc(-c2noc(-c3cccc(Cl)c3)n2)cc1OC	-15.7%	?	17.4%	-6.3%	-18.9%[0.335 µM]	8.2
CCOC(=O)N1CCN(c2c(NCc3ccc(Cl)cc3)c(=O)c2=O)CC1	?	nt	nt	-14.3%	?	-74.6*
COc1ccc2c(c1)-c1nc(/N=C/c3c(O)ccc4ccccc34)sc1CC2	?	?	-20.2%	-18.2%	12.6µM*	18.1
CC(NC(=O)CCCCCNC(=O)N1CCn2c1nc1ccccc12)c1ccccc1 (stereo not drawn)	nt	nt	nt	nt	13.5%	-73.3*
CC(C)c1ccc(OCc2cc(=O)n3c4c(sc3n2)CCCC4)cc1	-6.9%	-1.6%[46.1 µM]	13.4%[46.1 µM]	-12.0%	nt	-7.2
Cc1ccc(N(Cc2ccco2)C(=O)c2ccc(N3CCCCC3)c([N+](=O)[O-])c2)cc1	nt	23.1µM*	?	nt	?	-65.6*
CN(C)CC/C=C1\c2ccccc2COc2ccccc21	-14.5%	3.98µM*	?	-8.4%	?	-9.6
CCC[C@@H]1Cc2c(sc3ncnc(N)c23)CO1	nt	17.6%	nt	nt	nt	nt
CCCOc1cccc(-c2cc(C(=O)N/N=C/c3ccccn3)c3ccccc3n2)c1	?	?	?	-6.7%	?	-113.1*
SMILES	Vaccinia mCherry	Marburg entry inh	Lassa entry inh	VACV Venus inh	HCV inhibitor	HCMV antiviral
Cc1cccc(-c2nc3ccccc3c(=O)n2NC(=O)c2cccnc2Cl)c1	nt	19.2%	1.1%	nt	-4.3%	-68.7*
COC(=O)CC1C(C)(C)C(OC(C)=O)C2[C@H](OC(C)=O)[C@]34O[C@]2(O)[C@]1(C)C3CC[C@]1(C)C4=CC(=O)OC1c1ccoc1 (stereo partly drawn)	-14.7%	nt	nt	?	nt	nt
CCCCc1nn2c(=O)cc(COC(=O)c3ccco3)nc2s1	1.6%	nt	5.7%[46.1 µM]	-3.1%	nt	2.7
CS(=O)(=O)c1ccc2nc(NC(=O)c3cccs3)sc2c1	nt	2.24µM*	?	?	-3.2%	76.0
Cn1cc(C(=O)CCl)c2ccccc21	nt	16.4µM*	?	nt	7.94µM*	-98.2*
Cc1ccc(N2CC(c3nc(-c4ccc(Cl)cc4)no3)CC2=O)cc1F (stereo not drawn)	-1.1%	nt	9.1%[46.1 µM]	-0.5%	nt	-0.8
CC(C)CC(c1nnnn1Cc1ccco1)N1CCN(c2cccc(Cl)c2)CC1 (stereo not drawn)	-11.9%	8.91µM*	?	-26.2%	-13.5%	-1.7
CCc1cc(C(=O)NCCN2Cc3ccccc3OC(c3ccsc3)C2)n(C)n1 (stereo not drawn)	-12.1%	nt	nt	-21.0%	nt	nt
Cc1oc2cc3oc(=O)c(CC(=O)N4CCCCC4)c(C)c3cc2c1C	-1.7%	3.9%[46.1 µM]	-1.6%[46.1 µM]	-5.6%	nt	-70.8*
CCOC(=O)C1=CC[C@@H](c2cccc(Br)c2)N(S(=O)(=O)c2ccc(F)cc2)[C@H]1c1cccc(Cl)c1	?	nt	nt	-8.7%	nt	-73.5*
COc1ccc(NC(=O)CN2C(=O)CC(c3ccc(C)c(C)c3)=Nc3ccccc32)cc1OC	-14.5%	nt	?	-7.5%	nt	35.1
Cc1ccc(OCCn2cc(C(=O)c3ccco3)c3ccccc32)cc1C	-12.5%	-16.0%[46.1 µM]	?	-6.7%	nt	-3.7
CC[N+]1(CC(=O)c2ccc(I)cc2)CCCCC1	i	nt	nt	-7.9%	nt	nt
Cc1ccc(CSCC(=O)N2CCN(c3ccc(F)cc3)CC2)cc1	-8.9%	-9.1%	?	-6.6%	1.6%	-66.5*!
CC(C)NC(=O)NC(=O)COc1ccc(Br)cc1Br	-12.3%	6.51µM*	7.31µM*	-20.3%	?	49.3
CCOCCn1c(=NC(=O)c2cc(Cl)sc2Cl)sc2cc(S(N)(=O)=O)ccc21	nt	-5.2%	2.2%	nt	-12.2%	nt
Cc1cccc(NC(=O)CN2C(=O)COc3ccc(S(=O)(=O)Nc4ccccc4)cc32)c1C	i	nt	6.1%[46.1 µM]	-13.3%	nt	8.0
CC(=O)Oc1cc2c3c(c1)/C(=C1/SC(=S)NC1=O)C(=O)N3C(C)(C)C=C2C	nt	nt	nt	nt	12.9%	-65.8*
CCOCCN1CCN(C2c3ccccc3CSc3ccccc32)CC1 (stereo not drawn)	-22.1%	12.6µM*	?	-15.9%	22.4µM*	?
CSc1nc(N)nc2c1ncn2CC(=O)NCC(c1ccccc1)c1ccccc1	-23.4%	nt	nt	-0.9%	?	-18.5
CCCCCCCNC1=CC(=O)CC(c2ccccc2)C1 (stereo not drawn)	nt	?	?	nt	?	-87.7*
O=C1NC2C(=CC(O)C(O)C2O)c2cc3c(cc21)OCO3 (stereo not drawn)	?	?	1µM*	1µM*	0.562µM*	-77.5*
CCCN(C(=O)Cn1cnc2sc(C)c(S(=O)(=O)N3CCN(c4ncccn4)CC3)c2c1=O)c1cccc(C)c1	-11.9%	34.7%[46.1 µM]	-8.8%[46.1 µM]	-9.1%	nt	-17.1
Oc1ccc(C[C@H]2CNC(=S)N2CC2CCCN2C[C@H](Cc2ccccc2)N2C[C@H](Cc3ccc(O)cc3)N(CC3CCCCCC3)C2=S)cc1 (stereo partly drawn)	?	nt	nt	?	?	-62.6*
CCOC(=O)C1CCCN(S(=O)(=O)c2ccc(Cl)nc2)C1 (stereo not drawn)	14.1µM*	8.6%	-3.2%	?	11.1%	-38.5
CC1(Cc2ccc(F)cc2)C(=O)Nc2ccc(-c3cccnc3)cc21 (stereo not drawn)	-18.3%	nt	nt	-7.8%	nt	-64.3*
Cc1c(Cl)sn(-c2ccc(Cl)cc2)c1=O	?	?	9.2µM*	?	2.51µM*	-100.8*
COc1cccc(CN(C)C(=O)c2[nH]c(C)c(C(C)=O)c2C)c1OC	-4.1%	?	-1.8%	-16.8%	11.2µM*	-32.9
CNc1nc2cnc(Nc3cccc(C(F)(F)F)c3)cc2n1Cc1ccc(OC)c(OC)c1	nt	nt	nt	nt	nt	20.5

Screens as filed in PubChem BioAssay.
